Consider eight compounds from PubChem BioAssay (NCI).

About 83,000 compounds went through this panel and 20% of them were active in at least one assay; those are over-represented in the sample as a whole.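 Activity criterion: percent growth below 10, measured after cells in 96-well plates were exposed to a single compound concentration for 48 hours.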 A number with no mark means an inactive call. The source made the active and inactive calls.

Among the test systems are SK-MEL-2 melanoma; EKVX NSCLC; SN12C renal; UO-31 renal; TK-10 renal; ACHN renal; CAKI-1 renal; A498 renal; CCRF-CEM leukemia; MOLT-4 leukemia; RPMI-8226 leukemia; OVCAR-8 ovarian; OVCAR-5 ovarian; OVCAR-4 ovarian; SK-OV-3 ovarian; IGROV1 ovarian; OVCAR-3 ovarian; HS 578T breast; NCI/ADR-RES ovarian; SR leukemia.
Assay in all cases: NCI-60 one-dose screen, 48 h (100 = growth as untreated, 0 = no growth, -100 = all killed)
What all share (settings): 10 µM unless noted

Consider `CSc1nc(NCCO)c(C#N)c(-c2cccc([N+](=O)[O-])c2)n1`, for which the growth in the assay with SK-MEL-2 melanoma was 113%; in the assay on EKVX NSCLC it was 88.9%; in the assay with SN12C renal it was 90.4%; in the assay with UO-31 renal, 73.2%; in the assay on TK-10 renal, 120%; in the assay on ACHN renal, 93%. Moreover, the growth in the assay on CAKI-1 renal is 83.9%; in the assay with A498 renal, 72.6%; with CCRF-CEM leukemia it was 99.1%; with MOLT-4 leukemia, 99%; with RPMI-8226 leukemia, 103%; with OVCAR-8 ovarian, 99.1%. The growth in the assay on OVCAR-5 ovarian was 98.1%; in the assay with OVCAR-4 ovarian, 105%; in the assay on SK-OV-3 ovarian it was 102%; in the assay on IGROV1 ovarian, 97.9%; with OVCAR-3 ovarian, 112%; in the assay on HS 578T breast it was 93.4%. Besides, in the assay with NCI/ADR-RES ovarian, the growth is 98.1%.

On to `COc1ccc(-c2nc3ccc(-c4nc5ccc(N6CCN(C)CC6)cc5[nH]4)cc3[nH]2)cc1OC`, for which the growth was 45% in the assay with SK-MEL-2 melanoma; 85.4% in the assay on EKVX NSCLC; 71.1% in the assay with SN12C renal; 99.4% in the assay on UO-31 renal; 84.3% in the assay on TK-10 renal; 100% in the assay with ACHN renal. In addition, the growth was 71.9% in the assay on CAKI-1 renal; 76.6% in the assay with A498 renal; 51.7% with CCRF-CEM leukemia; 61.1% in the assay with MOLT-4 leukemia; 110% with RPMI-8226 leukemia; 55.8% in the assay on OVCAR-8 ovarian. Besides, the growth with OVCAR-5 ovarian is 99.1%; with OVCAR-4 ovarian, 68.4%; with SK-OV-3 ovarian it was 74.2%; in the assay with IGROV1 ovarian it was 79.6%; in the assay on OVCAR-3 ovarian, 30.4%; with HS 578T breast, 72.2%. The growth in the assay on NCI/ADR-RES ovarian was 103%.

As for `O=CNc1ccc2c(c1)Cc1cccc(NC=O)c1-2`, the growth is 106% in the assay with SK-MEL-2 melanoma; 80.4% with EKVX NSCLC; 95.8% with SN12C renal; 78.8% with UO-31 renal; 98.7% in the assay on TK-10 renal; 85.8% in the assay with ACHN renal. Further, the growth with CAKI-1 renal was 93%; in the assay with A498 renal it was 105%; with CCRF-CEM leukemia, 107%; in the assay on MOLT-4 leukemia it was 75%; in the assay with SR leukemia it was 108%; with RPMI-8226 leukemia, 103%. Moreover, the growth in the assay on OVCAR-8 ovarian is 99.5%; with OVCAR-4 ovarian it was 112%; with SK-OV-3 ovarian, 104%; with IGROV1 ovarian, 103%; in the assay with OVCAR-3 ovarian, 90.2%; in the assay on NCI/ADR-RES ovarian, 99.7%.

In the case of `N#CCCN=Nc1c(O)[nH]c2ccc(F)cc12`, the growth in the assay with SK-MEL-2 melanoma was 101%; in the assay on EKVX NSCLC, 90.9%; in the assay on SN12C renal, 101%; in the assay on UO-31 renal it was 80.6%; with TK-10 renal, 108%; with ACHN renal it was 103%. The growth with CAKI-1 renal was 84.8%; in the assay on A498 renal it was 75.8%; with CCRF-CEM leukemia, 107%; in the assay with MOLT-4 leukemia it was 103%; in the assay with RPMI-8226 leukemia it was 109%; in the assay on OVCAR-8 ovarian, 107%. The growth with OVCAR-5 ovarian was 97.7%; in the assay with OVCAR-4 ovarian, 90.4%; in the assay on SK-OV-3 ovarian, 100%; in the assay with IGROV1 ovarian, 101%; in the assay with OVCAR-3 ovarian, 103%; in the assay with HS 578T breast it was 97.9%. The growth in the assay with NCI/ADR-RES ovarian was 98.7%.

With `COc1cc(/C=C/C(=O)c2c(C)oc3nc[nH]c(=O)c23)cc(OC)c1OC`, the growth with SK-MEL-2 melanoma was 82.5%; in the assay on EKVX NSCLC, 61.9%; in the assay with SN12C renal it was 79.8%; in the assay on UO-31 renal it was 63.2%; with TK-10 renal, 151%; in the assay on ACHN renal it was 74.7%. Also, the growth in the assay on CAKI-1 renal was 72.7%; with A498 renal, 93.4%; in the assay on CCRF-CEM leukemia, 34%; with MOLT-4 leukemia it was 68.4%; in the assay with RPMI-8226 leukemia, 61.9%; in the assay with OVCAR-8 ovarian, 79.5%. Moreover, the growth in the assay on OVCAR-5 ovarian was 96.5%; in the assay with OVCAR-4 ovarian, 74.9%; in the assay on SK-OV-3 ovarian, 98.7%; with IGROV1 ovarian, 75.4%; in the assay on OVCAR-3 ovarian, 77.8%; in the assay with HS 578T breast, 84.3%. In addition, the growth in the assay on NCI/ADR-RES ovarian was 82.1%.

For the compound `O=C(N=Nc1c(O)[nH]c2ccccc12)c1cc(-c2ccccc2)on1`, the growth in the assay on SK-MEL-2 melanoma is 108%; in the assay on EKVX NSCLC, 92%; with SN12C renal, 96%; in the assay on UO-31 renal, 85.4%; in the assay with TK-10 renal it was 123%; in the assay on ACHN renal it was 97.2%. Besides, the growth in the assay with CAKI-1 renal is 86.7%; in the assay with A498 renal, 103%; in the assay with CCRF-CEM leukemia it was 107%; in the assay with MOLT-4 leukemia, 104%; in the assay with RPMI-8226 leukemia, 112%; in the assay with OVCAR-8 ovarian, 102%. Besides, the growth in the assay with OVCAR-5 ovarian was 99.8%; with OVCAR-4 ovarian it was 104%; in the assay on SK-OV-3 ovarian, 116%; in the assay on IGROV1 ovarian, 104%; in the assay with OVCAR-3 ovarian, 111%; with HS 578T breast, 96.7%. Moreover, the growth with NCI/ADR-RES ovarian was 105%.

`COc1ccc(/C=C/C(=O)c2ccc(O)c(CN3CCN(c4cc5c(cc4F)c(=O)c(C(=O)O)cn5C4CC4)CC3)c2)cc1`: the growth in the assay with SK-MEL-2 melanoma was 34.5%; with EKVX NSCLC it was 57.3%; with SN12C renal, 7.55% (active); in the assay with UO-31 renal, 3.15% (active); in the assay with TK-10 renal it was 52.7%; in the assay on ACHN renal, 25.5%. Also, the growth is 32% with CAKI-1 renal; -0.877% (active) in the assay on A498 renal; 28.6% in the assay on CCRF-CEM leukemia; 45.7% in the assay on MOLT-4 leukemia; -3.49% (active) with RPMI-8226 leukemia; 13.2% in the assay with OVCAR-8 ovarian. For the same compound, the growth was 47.5% in the assay on OVCAR-5 ovarian; 88.1% in the assay on OVCAR-4 ovarian; 46.5% in the assay on SK-OV-3 ovarian; 33.8% in the assay with IGROV1 ovarian; 19.1% in the assay on OVCAR-3 ovarian; 35.4% in the assay on HS 578T breast. Further, the growth in the assay with NCI/ADR-RES ovarian was 43.1%.

As for `CSc1nc(Nc2cccc(NC(=O)/C(C#N)=C/c3c(Cl)cccc3Cl)c2)c(C#N)c(-c2cccc([N+](=O)[O-])c2)n1`, the growth in the assay with SK-MEL-2 melanoma was 52.8%; with EKVX NSCLC it was 56.7%; in the assay with SN12C renal, 44.6%; with UO-31 renal it was 33.7%; with TK-10 renal, 99.6%; with ACHN renal, 57.9%. Besides, the growth was 24.5% in the assay on CAKI-1 renal; 73.5% with A498 renal; 43.3% in the assay with CCRF-CEM leukemia; 23.9% with MOLT-4 leukemia; 26.8% in the assay with RPMI-8226 leukemia; 53.6% in the assay on OVCAR-8 ovarian. The growth in the assay with OVCAR-5 ovarian is 67.5%; with OVCAR-4 ovarian it was 49.7%; in the assay on SK-OV-3 ovarian, 99.2%; in the assay on IGROV1 ovarian, 29.2%; in the assay with OVCAR-3 ovarian, 31%; in the assay on HS 578T breast, 66.9%. The growth in the assay with NCI/ADR-RES ovarian is 60.5%.
